Laboratory results taken from PubChem BioAssay (NCI).
Compounds without any hit were thinned out: in the full panel of roughly 79,000, 15% have a hit. A number with no mark means an inactive call. Activity calls are given as the source filed them. Cut-off read from the data, not from the text of the source: active = growth inhibition above about 70%; inactive = the rest.

Key:
[1] = NCI Yeast Anticancer Drug Screen. Data for the rad50 strain (AID 155);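 note: 0% = growth of vehicle-only cultures of the same strain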; details: S. cerevisiae rad50 strain growth inhibition, stronger effect = higher value
In short: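 Compounds were tested on a yeast strain with an engineered DNA damage repair alteration; the reported value is growth inhibition normalised to vehicle treatment.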

[2] = NCI Yeast Anticancer Drug Screen. Data for the mec2-1 strain (AID 157); details: S. cerevisiae mec2-1 strain, stronger effect = higher value
In short: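 Vehicle-treated cultures served as reference for growth inhibition of compound-exposed mec2-1 yeast.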

[3] = NCI Yeast Anticancer Drug Screen. Data for the sgs1 mgt1 strain (AID 161);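 note: 0% = growth of cultures given vehicle only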; details: S. cerevisiae sgs1 mgt1 strain, stronger effect = higher value
In short: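 Test agents were incubated with a DNA-repair-mutant yeast strain. Growth was then read and compared against vehicle-treated controls.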

[4] = NCI Yeast Anticancer Drug Screen. Data for the cln2 rad14 strain (AID 165);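 note: 0% = growth equal to vehicle treated cultures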; details: S. cerevisiae cln2 rad14 strain, stronger effect = higher value
In short: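 Each compound was tested on cln2 rad14 yeast. Inhibition of growth was calculated against vehicle-exposed controls.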

[5] = NCI Yeast Anticancer Drug Screen. Data for the bub3 strain (AID 167); details: S. cerevisiae bub3 mutant strain, stronger effect = higher value
In short: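 Growth of a checkpoint-deficient yeast mutant is measured after compound exposure. Values represent inhibition relative to vehicle.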

[6] = NCI Yeast Anticancer Drug Screen. Data for the mlh1 rad18 strain (AID 175); details: S. cerevisiae mlh1 rad18 strain growth inhibition, stronger effect = higher value
In short: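 Vehicle-treated cultures served as the reference for growth inhibition in a yeast strain carrying DNA damage repair alterations exposed to each compound.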

[7] = at 5.0 µM (retest, dose inferred, filed as 0.5)
[8] = at 50.0 µM (retest, dose inferred, filed as 5.0)

Compound | growth inhibition [1, 7] | growth inhibition [1, 8] | growth inhibition ([1]; at 50.0 µM) | growth inhibition [2, 7] | growth inhibition [2, 8] | growth inhibition ([2]; at 50.0 µM) | growth inhibition [3, 7] | growth inhibition [3, 8] | growth inhibition ([3]; at 50.0 µM) | growth inhibition [4, 7] | growth inhibition [4, 8] | growth inhibition ([4]; at 50.0 µM) | growth inhibition [5, 7] | growth inhibition [5, 8] | growth inhibition ([5]; at 50.0 µM) | growth inhibition [6, 7] | growth inhibition [6, 8] | growth inhibition ([6]; at 50.0 µM)
C=C(CN(C)C)C(=O)c1ccccc1Cl | -10% | 90% (active) | 90.8% (active) | -15% | 80% (active) | 92.7% (active) | 15% | 95% (active) | 92.5% (active) | -10% | 25% | 7.9% | -14% | 96% (active) | 70.6% (active) | 46% | 98% (active) | 98.1% (active)
CCn1c(O)c(C=Nc2ccccc2)s/c1=N/Nc1nc(-c2ccc(O)c(O)c2)cs1 | 0% | 21% | 57% | -22% | 1% | 48.4% | -6% | 11% | 72.2% (active) | -10% | 6% | 41.5% | -7% | 38% | 79% (active) | -17% | 25% | 66%
CCCCCCCOC(=O)CSC#N | 61% | 99% (active) | 99.2% (active) | 52% | 99% (active) | 99.3% (active) | 95% (active) | 99% (active) | 99% (active) | 29% | 99% (active) | 98.5% (active) | 86% (active) | 99% (active) | 99.3% (active) | 90% (active) | 98% (active) | 99.3% (active)
Nc1ccccc1N=Cc1ccccc1O | -12% | 54% | 66.2% | -4% | 76% (active) | 41.2% | -8% | 91% (active) | 0.4% | -18% | 55% | 22.8% | -12% | 63% | 5.85% | 3% | 80% (active) | 69.3%
O=C(O)CSc1nnc2c3ccccc3c3ccccc3c2n1 | -14% | 70% (active) | 48% | 6% | 46% | 30.1% | -2% | 55% | 7.8% | -33% | 65% | 47.7% | 17% | 53% | 54.9% | 9% | 71% (active) | 47.1%
C/C(=N\Nc1ccccn1)c1ccccn1 | 47% | 98% (active) | 98.8% (active) | 61% | 99% (active) | 98.7% (active) | 57% | 98% (active) | 99% (active) | 56% | 99% (active) | 97.3% (active) | 53% | 98% (active) | 49.9% | 60% | 98% (active) | 98.5% (active)
CN(C)C1CCC2C3CC=C4CC(OC=O)CCC4(C)C3CCC21C (stereo not given) | -1% | 48% | 71.2% (active) | 2% | 42% | 17.3% | 2% | 60% | 65.5% | 17% | 83% (active) | 76.4% (active) | 0% | 86% (active) | 48.8% | -11% | 52% | 45.7%
CCCCCCCCCCCCOC(=O)C[n+]1cccc(C(=O)Nc2ccccc2)c1 | 96% (active) | 98% (active) | 99.2% (active) | 97% (active) | 99% (active) | 99.4% (active) | 95% (active) | 99% (active) | 99.5% (active) | 96% (active) | 99% (active) | 98.9% (active) | 96% (active) | 98% (active) | 98.8% (active) | 99% (active) | 99% (active) | 99.2% (active)
CC(C)CC(NC(=O)SCc1ccccc1)C(=O)O (stereo not given) | -2% | 35% | 3.35% | -12% | -5% | 1.6% | -1% | -1% | 3% | 5% | 8% | 15.4% | 2% | 1% | -5.95% | 3% | 24% | 14.8%
CCn1c2ccccc2n2c(=O)cc(-c3ccccc3)c(C#N)c12 | 7% | 2% | 27.1% | -2% | -2% | 12.7% | -12% | 0% | 33.6% | 7% | -9% | 12.3% | 7% | 11% | 18.4% | -2% | -4% | 24.4%
Cc1ccccc1C(=O)c1ccc(O)c2ccccc12 | -6% | 90% (active) | 99.4% (active) | 4% | 82% (active) | 94.5% (active) | 9% | 94% (active) | 64.3% | -10% | 65% | 29.3% | 4% | 71% (active) | 55.2% | 32% | 94% (active) | 99.4% (active)
O=C1C=CC(=O)N1c1ccccc1[N+](=O)[O-] | 98% (active) | 99% (active) | 99.5% (active) | 99% (active) | 100% (active) | 99.5% (active) | 98% (active) | 99% (active) | 99.4% (active) | 90% (active) | 99% (active) | 99.6% (active) | 97% (active) | 100% (active) | 99.5% (active) | 98% (active) | 100% (active) | 99.5% (active)
Cc1cc(O)c(C(=O)/C=C/c2ccnc3ccccc23)c(=O)o1 | -7% | 5% | -9.7% | -17% | -1% | -6.65% | 6% | 20% | -2% | 11% | 8% | -13.4% | 22% | 8% | -4.8% | 15% | 8% | -23.2%
COc1ccc(/C=C2\CCC/C(=C\c3ccc(OC)cc3)C2=O)cc1 | 26% | -17% | -5.5% | -9% | -17% | -11.3% | 2% | -17% | -2.1% | -21% | -20% | -72.2% | -5% | -5% | 1.05% | -8% | -14% | 9.55%
O=c1oc2ccccc2c(O)c1/C=N/C(=S)Nc1ccccc1 | 13% | 93% (active) | 71% (active) | -3% | 87% (active) | 34.5% | 6% | 88% (active) | 18.5% | 0% | 32% | 20.8% | 12% | 92% (active) | 46.9% | 9% | 97% (active) | 76% (active)
CCOC(=O)C(=Cc1ccccc1Br)C(=O)OCC | 16% | 92% (active) | 78.5% (active) | 33% | 94% (active) | 92.5% (active) | 20% | -18% | 96.5% (active) | 17% | 93% (active) | 67.8% | 26% | 96% (active) | 95.7% (active) | 14% | 97% (active) | 96.2% (active)
Cc1ccc(Sc2ccc3ccccc3n2)cc1 | 2% | -34% | 36% | -3% | 46% | 37.5% | 15% | 37% | 50.2% | -18% | -24% | 50.2% | 1% | 30% | 67% | 0% | 18% | 2.25%
CN(C)Cc1ccccc1C(=O)C(=O)c1ccccc1CN(C)C | -9% | 48% | -3.15% | 1% | 70% (active) | 3% | -5% | 3% | -6.5% | 9% | 0% | 46.3% | 10% | 7% | 57.8% | -4% | 73% (active) | 6.45%
O=C1C(=O)C2CC3(CC1N2Cc1ccccc1)OCCO3 | 11% | 95% (active) | 98% (active) | -28% | 79% (active) | 96.5% (active) | 36% | 93% (active) | 96.9% (active) | 5% | 43% | 95.2% (active) | -10% | 78% (active) | 86.5% (active) | 34% | 94% (active) | 95.5% (active)
C(=C/c1ccccc1)/C=N/Nc1ccccc1 | -139% | -112% | -15.8% | -52% | -50% | 9.7% | -53% | -52% | -23.8% | -61% | -64% | -9% | -72% | -59% | 36.5% | -107% | -79% | 2.35%
